# Laboratory results taken from PubChem BioAssay.
# Calls of active or inactive are those of the source. Unless noted, how the calls were made is not given here.
# Legend:
# [1] = test system: Wnt5a (protein binding on small-molecule microarray); test: small molecules binding Wnt5a protein – biophysical, small-molecule microarray, 635/667 nm fluorescence, primary screen (AID 1142); details: 635 nm fluorescence, higher = more signal;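 further: fluorescence read at 667 nm with signal to noise per printed feature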
# [2] = ATP-based viability of Huh7 replicon cells – cell-based, CellTiter-Glo luminescence, basal, 48 h, cytotoxicity control for HCV replication inhibitor project, primary screen (AID 1143); details: higher = more signal, called active from +8 up or from −8 down;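 further: Huh7 hepatoma cells carrying a hepatitis C replication reporter with no stimulus; test concentration not given here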
# [3] = Pseudomonas biofilm growth suppression – PAO1 strain, BacTiter-Glo luminescence, LB-PBS, primary screen (AID 1144); details: P. aeruginosa PAO1 biofilm, 12 h, higher = more signal
# [4] = basal CRE-LacZ reporter activity in PC12 – cell-based, unstimulated, primary screen (AID 1145); details: no forskolin, luminescence, 4.5 h, higher = more signal, called active from +8 up or from −8 down
# [5] = forskolin-driven CRE-LacZ activity in PC12 – cell-based, CRE-LacZ reporter, forskolin-stimulated, primary screen (AID 1146); details: luminescence, 4.5 h, higher = more signal, called active from +8 up or from −8 down;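 further: PC12 cells with 6xCRE LacZ reporter stimulated by forskolin 10 µM; beta-galactosidase reporter signal reflecting CREB driven transcription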
# [6] = biological target: Streptavidin (Streptomyces avidinii) (UniProt P22629); test: compounds binding control protein streptavidin – biophysical, small-molecule microarray, 635/667 nm fluorescence, artefact control for SMM compound annotation, primary screen (AID 1147); details: higher = more signal;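 further: signal reflects streptavidin binding to arrayed compounds as a control protein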
# [7] = probe aInhba binding on compound microarray – biochemical, small-molecule microarray, 635/667 nm fluorescence, primary screen (AID 1148); details: higher = more signal;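 further: score merges 667nm spot fluorescence with signal-to-noise for antibody binding to printed compounds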
# Torsin-1A (Homo sapiens) [8] = biological target: Torsin-1A (Homo sapiens) (UniProt O14656); test: TOR1A wild-type binding on microarray – cell lysate, small-molecule microarray, lysate, 635/667 nm, primary screen (AID 1149); details: COS7 hTOR1A-WT lysate, 635 nm fluorescence, higher = more signal
# Torsin-1A (Homo sapiens) [9] = biological target: Torsin-1A (Homo sapiens) (UniProt O14656); test: torsin A mutant lysate binding on microarrays – cell lysate, small-molecule microarray, COS7 lysate, 635/667 nm fluorescence, primary screen (AID 1150); details: COS7 hTOR1A mutant lysate, 635 nm fluorescence, higher = more signal;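 further: score pools 667 nm emission and signal to noise measuring lysate protein binding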
# [10] = test system: Sonic hedgehog protein (Shh); test: Sonic hedgehog microarray binding compounds – biochemical, small-molecule microarray, 635/667 nm fluorescence, primary screen (AID 1151); details: 635 nm fluorescence, higher = more signal;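 further: Shh protein binding to compounds spotted on small-molecule microarray slides; score combines spot fluorescence intensity with signal-to-noise across triplicate slides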
# [11] = optical density shifts of acrAB sulA E. coli – strain DRC41, OD650, 48 h, E. coli filamentation inducer project, primary screen (AID 1152); details: higher = more signal, called active from +8 up or from −8 down;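 further: E. coli MC1000 strain DRC41 lacking acrAB efflux pump and sulA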
# [12] = probe aLefty1 binding on compound microarray – biochemical, small-molecule microarray, 635/667 nm fluorescence, primary screen (AID 1153); details: higher = more signal;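 further: score merges spot fluorescence with signal-to-noise ratio from the scanned slide images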
# [13] = plasmodial surface anion channel blockers, osmotic lysis – cell-based, P. falciparum Indochina, OD700, 1 h, primary screen (AID 1154); details: P. falciparum Indochina infected RBC osmotic lysis, higher = more signal, called active from +8 up or from −8 down
# [14] = plasmodial surface anion channel blockers, osmotic lysis – cell-based, P. falciparum Indochina, OD700, 2 h, primary screen (AID 1155);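 further: lysis reports solute entry through the parasite surface anion channel PSAC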; details: P. falciparum Indochina infected erythrocytes, higher = more signal, called active from +8 up or from −8 down
# [15] = changes in parasitized red cell lysis, either direction – P. falciparum Indochina, OD700, 3 h, PSAC antagonist project, primary screen (AID 1156); details: P. falciparum-infected erythrocytes, osmotic lysis, higher = more signal, called active from +8 up or from −8 down
# [16] = plasmodial surface anion channel blockers, osmotic lysis – cell-based, P. falciparum Indochina, OD700, 18 h, primary screen (AID 1157); details: P. falciparum Indochina infected erythrocytes, osmotic lysis OD700, 18 h; higher = more signal, called active from +8 up or from −8 down
# [17] = S6 kinase pathway phospho-S6 level changes – cell-based, A549, cytoblot, luminescence, serum-stimulated, primary screen (AID 1158); details: 5 h, higher = more signal;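 further: serum-stimulated A549 lung adenocarcinoma cells; signal is phosphorylated S6 detected by cytoblot immunostaining with HRP secondary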
# [18] = biological target: NADPH oxidase 2 (Homo sapiens) (UniProt P04839); test: compounds shifting NOX2 Amplex Red fluorescence – cell-based, HEK293-NOX2, PMA-stimulated, NOX inhibitor project, primary screen (AID 1159); details: 45 min, higher = more signal, called active from +8 up or from −8 down; further: test concentration not given here
# [19] = biological target: NADPH oxidase 4 (Homo sapiens) (UniProt Q9NPH5); test: compounds shifting NOX4 Amplex Red fluorescence – cell-based, HEK293-NOX4, tetracycline-induced, NOX inhibitor project, primary screen (AID 1160); details: HEK293-NOX4, Amplex Red H2O2 fluorescence, 45 min; higher = more signal, called active from +8 up or from −8 down
# [20] = biological target: NADPH oxidase 5 (Homo sapiens) (UniProt Q96PH1); test: compounds shifting NOX5 Amplex Red fluorescence – cell-based, HEK293-NOX5, NOX inhibitor project, primary screen (AID 1161); details: HEK293-NOX5, ionomycin, 45 min, higher = more signal
# Sequence of NADPH oxidase 5 (Homo sapiens) (Q96PH1 whole entry, looked up): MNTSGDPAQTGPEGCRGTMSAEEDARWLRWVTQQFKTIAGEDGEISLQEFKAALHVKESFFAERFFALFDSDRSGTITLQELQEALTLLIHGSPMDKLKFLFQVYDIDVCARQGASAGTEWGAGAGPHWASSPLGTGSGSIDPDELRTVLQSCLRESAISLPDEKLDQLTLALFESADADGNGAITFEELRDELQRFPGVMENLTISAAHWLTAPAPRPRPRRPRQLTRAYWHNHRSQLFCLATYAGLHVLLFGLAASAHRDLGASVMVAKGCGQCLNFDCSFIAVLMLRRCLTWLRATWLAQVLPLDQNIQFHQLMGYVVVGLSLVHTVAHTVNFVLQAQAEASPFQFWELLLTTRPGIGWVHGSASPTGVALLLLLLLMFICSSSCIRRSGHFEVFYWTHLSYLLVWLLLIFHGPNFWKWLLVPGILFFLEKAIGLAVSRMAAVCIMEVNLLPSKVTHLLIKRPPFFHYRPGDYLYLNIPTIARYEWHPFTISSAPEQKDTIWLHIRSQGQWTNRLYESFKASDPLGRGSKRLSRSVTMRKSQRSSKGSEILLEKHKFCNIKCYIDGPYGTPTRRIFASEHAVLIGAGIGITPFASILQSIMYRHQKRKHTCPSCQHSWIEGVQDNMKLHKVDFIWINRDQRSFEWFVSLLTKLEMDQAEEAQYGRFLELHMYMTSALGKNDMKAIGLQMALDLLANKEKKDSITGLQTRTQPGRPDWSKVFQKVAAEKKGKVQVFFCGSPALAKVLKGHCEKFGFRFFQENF
# Sequence of Torsin-1A (Homo sapiens) (O14656 whole entry, looked up): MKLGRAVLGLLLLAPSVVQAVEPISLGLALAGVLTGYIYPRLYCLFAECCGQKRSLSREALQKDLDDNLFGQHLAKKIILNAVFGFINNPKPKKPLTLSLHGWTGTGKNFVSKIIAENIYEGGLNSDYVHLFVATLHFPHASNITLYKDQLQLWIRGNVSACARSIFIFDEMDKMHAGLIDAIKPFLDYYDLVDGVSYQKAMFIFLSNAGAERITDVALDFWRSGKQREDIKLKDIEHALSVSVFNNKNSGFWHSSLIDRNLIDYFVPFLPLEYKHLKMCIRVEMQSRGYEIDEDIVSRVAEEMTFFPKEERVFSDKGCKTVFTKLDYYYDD
# Sequence of NADPH oxidase 2 (Homo sapiens) (P04839 whole entry, looked up): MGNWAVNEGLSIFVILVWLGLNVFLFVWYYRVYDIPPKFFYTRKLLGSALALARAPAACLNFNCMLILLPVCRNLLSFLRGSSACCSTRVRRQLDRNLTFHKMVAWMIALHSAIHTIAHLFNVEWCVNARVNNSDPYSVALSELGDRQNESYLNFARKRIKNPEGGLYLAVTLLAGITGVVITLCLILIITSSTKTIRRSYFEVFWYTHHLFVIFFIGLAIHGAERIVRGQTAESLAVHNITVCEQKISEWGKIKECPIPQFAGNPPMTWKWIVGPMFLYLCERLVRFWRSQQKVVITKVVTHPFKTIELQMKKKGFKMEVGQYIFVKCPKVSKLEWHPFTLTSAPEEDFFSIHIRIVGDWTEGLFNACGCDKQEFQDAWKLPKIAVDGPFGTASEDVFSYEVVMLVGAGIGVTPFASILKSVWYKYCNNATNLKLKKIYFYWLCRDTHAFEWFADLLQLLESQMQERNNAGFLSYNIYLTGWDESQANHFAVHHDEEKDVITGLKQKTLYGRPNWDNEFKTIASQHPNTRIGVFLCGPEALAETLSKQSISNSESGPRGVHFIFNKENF
# Sequence of Streptavidin (Streptomyces avidinii) (P22629 whole entry, looked up): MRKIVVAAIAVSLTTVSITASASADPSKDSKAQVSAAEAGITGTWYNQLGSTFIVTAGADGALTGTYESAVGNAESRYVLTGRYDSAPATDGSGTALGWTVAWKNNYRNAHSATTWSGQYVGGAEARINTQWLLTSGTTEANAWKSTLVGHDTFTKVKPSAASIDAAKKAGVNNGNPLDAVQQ
# Sequence of NADPH oxidase 4 (Homo sapiens) (Q9NPH5 whole entry, looked up): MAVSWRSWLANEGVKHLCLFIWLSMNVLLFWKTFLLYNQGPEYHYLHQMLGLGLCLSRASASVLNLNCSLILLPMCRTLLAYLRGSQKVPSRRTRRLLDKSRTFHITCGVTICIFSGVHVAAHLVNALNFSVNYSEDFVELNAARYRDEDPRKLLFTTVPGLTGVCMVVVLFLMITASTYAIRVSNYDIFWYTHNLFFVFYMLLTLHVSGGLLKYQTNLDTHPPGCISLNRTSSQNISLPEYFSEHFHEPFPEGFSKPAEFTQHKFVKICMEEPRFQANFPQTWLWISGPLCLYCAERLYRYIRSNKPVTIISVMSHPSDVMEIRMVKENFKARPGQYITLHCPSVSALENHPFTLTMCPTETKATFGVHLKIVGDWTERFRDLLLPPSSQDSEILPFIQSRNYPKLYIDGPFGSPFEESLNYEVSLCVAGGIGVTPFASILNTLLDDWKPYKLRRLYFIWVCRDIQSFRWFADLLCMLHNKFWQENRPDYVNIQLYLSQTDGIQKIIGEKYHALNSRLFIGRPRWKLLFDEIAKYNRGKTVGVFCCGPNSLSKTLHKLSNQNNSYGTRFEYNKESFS
smiles,measurement,setting,value
COCCOC(=O)N1C(=O)[C@@]2(c3cc(C#CCNC(N)=O)ccc31)[C@H](C(=O)N1CCCCCCC1)[C@H]1C(=O)O[C@H](c3ccccc3)[C@H](c3ccccc3)N1[C@@H]2c1ccccc1OCCO,composite z-score,[1],0.472
same,z-score,[2],-0.798 (inactive)
same,z-score,[3],-0.416 (inactive)
same,z-score,[4],-0.602 (inactive)
same,z-score,[5],-1.01 (inactive)
same,composite z-score,[6],0.875
same,composite z-score,[7],0.218
same,composite z-score,Torsin-1A (Homo sapiens) [8],0.207
same,composite z-score,Torsin-1A (Homo sapiens) [9],0.645
same,composite z-score,[10],1.09
same,z-score,[11],-0.332 (inactive)
same,composite z-score,[12],1.28
same,z-score,[13],1.17 (inactive)
same,z-score,[14],1.53 (inactive)
same,z-score,[15],0.926 (inactive)
same,z-score,[16],0.927 (inactive)
same,z-score,[17],0.344
same,z-score,[18],1.66 (inactive)
same,z-score,[19],0.683 (inactive)
same,z-score,[20],0.357
C#CCNC(/C=C/c1ccccc1)CO (stereo not given),composite z-score,[1],-0.0285
same,z-score,[2],0.171 (inactive)
same,z-score,[3],-0.558 (inactive)
same,z-score,[4],-0.237 (inactive)
same,z-score,[5],1.39 (inactive)
same,composite z-score,[6],-0.114
same,composite z-score,[7],-0.0846
same,composite z-score,Torsin-1A (Homo sapiens) [8],0.304
same,composite z-score,Torsin-1A (Homo sapiens) [9],0.443
same,composite z-score,[10],0.448
same,z-score,[11],-0.759 (inactive)
same,composite z-score,[12],-0.252
same,z-score,[13],-0.181 (inactive)
same,z-score,[14],0.36 (inactive)
same,z-score,[15],0.286 (inactive)
same,z-score,[16],0.0834 (inactive)
same,z-score,[17],0.168
same,z-score,[18],-0.867 (inactive)
same,z-score,[19],0.813 (inactive)
same,z-score,[20],-0.548
CN(C)c1ccc(C(O)C2C=CC3C(=O)NC(=O)C3N2Nc2ccc(Cl)cc2Cl)cc1 (stereo not given),composite z-score,[1],-0.0936
same,z-score,[2],0.126 (inactive)
same,z-score,[3],-1.03 (inactive)
same,z-score,[4],0.629 (inactive)
same,z-score,[5],0.628 (inactive)
same,composite z-score,[6],0.437
same,composite z-score,[7],0.13
same,composite z-score,Torsin-1A (Homo sapiens) [8],-0.0205
same,composite z-score,Torsin-1A (Homo sapiens) [9],0.776
same,composite z-score,[10],-0.214
same,z-score,[11],-0.85 (inactive)
same,composite z-score,[12],0.68
same,z-score,[13],3.51 (inactive)
same,z-score,[14],0.567 (inactive)
same,z-score,[15],1.45 (inactive)
same,z-score,[16],1.27 (inactive)
same,z-score,[17],-0.645
same,z-score,[18],-1.15 (inactive)
same,z-score,[19],-4.56 (inactive)
same,z-score,[20],-2.72
O=C(NCc1ccccc1)c1ccc(Br)cc1[N+](=O)[O-],composite z-score,[1],0.146
same,z-score,[2],-0.214 (inactive)
same,z-score,[3],0.635 (inactive)
same,z-score,[4],0.685 (inactive)
same,z-score,[5],-0.554 (inactive)
same,composite z-score,[6],-0.453
same,composite z-score,[7],-0.183
same,composite z-score,Torsin-1A (Homo sapiens) [8],0.0031
same,composite z-score,Torsin-1A (Homo sapiens) [9],-0.232
same,composite z-score,[10],0.0923
same,z-score,[11],-1.03 (inactive)
same,composite z-score,[12],-0.17
same,z-score,[13],-0.403 (inactive)
same,z-score,[14],-0.0642 (inactive)
same,z-score,[15],-1.3 (inactive)
same,z-score,[16],0.0836 (inactive)
same,z-score,[17],-0.597
same,z-score,[18],-0.564 (inactive)
same,z-score,[19],-0.281 (inactive)
same,z-score,[20],-0.032
CC(C)NC(=O)[C@@]1(Cc2ccccc2I)c2ccccc2C(=O)N(C2CCCCC2)[C@H]1c1ccc(CO)cc1,composite z-score,[1],0.345
same,z-score,[2],-3.83 (inactive)
same,z-score,[3],-1.09 (inactive)
same,z-score,[4],0.531 (inactive)
same,z-score,[5],0.24 (inactive)
same,composite z-score,[6],0.999
same,composite z-score,[7],0.122
same,composite z-score,Torsin-1A (Homo sapiens) [8],0.457
same,composite z-score,Torsin-1A (Homo sapiens) [9],0.559
same,composite z-score,[10],0.28
same,z-score,[11],0.151 (inactive)
same,composite z-score,[12],0.149
same,z-score,[13],7.99 (inactive)
same,z-score,[14],1.13 (inactive)
same,z-score,[15],3.67 (inactive)
same,z-score,[16],1.28 (inactive)
same,z-score,[17],0.274
same,z-score,[18],0.988 (inactive)
same,z-score,[19],-1.77 (inactive)
same,z-score,[20],-1.42
[N-]=[N+]=NCc1ccccc1C[C@@]1(C(=O)O)N=C(c2ccc(OCCCO)cc2)O[C@@H]1c1ccccc1N=[N+]=[N-],composite z-score,[1],-0.0964
same,z-score,[2],-2.2 (inactive)
same,z-score,[3],-0.439 (inactive)
same,z-score,[4],0.488 (inactive)
same,z-score,[5],0.142 (inactive)
same,composite z-score,[6],0.312
same,composite z-score,[7],0.0073
same,composite z-score,Torsin-1A (Homo sapiens) [8],0.0819
same,composite z-score,Torsin-1A (Homo sapiens) [9],0.0245
same,composite z-score,[10],-0.165
same,z-score,[11],0.051 (inactive)
same,composite z-score,[12],0.337
same,z-score,[13],30.3 (active)
same,z-score,[14],24.4 (active)
same,z-score,[15],1.44 (inactive)
same,z-score,[16],5.12 (inactive)
same,z-score,[17],-0.272
same,z-score,[18],-0.0613 (inactive)
same,z-score,[19],1.21 (inactive)
same,z-score,[20],0.819
C=CC[C@]1(C(=O)O)N=C(c2ccc(OCCCO)cc2)O[C@H]1c1ccccc1N=[N+]=[N-],composite z-score,[1],0.477
same,z-score,[2],-0.426 (inactive)
same,z-score,[3],1.09 (inactive)
same,z-score,[4],0.629 (inactive)
same,z-score,[5],-1.32 (inactive)
same,composite z-score,[6],1.27
same,composite z-score,[7],-0.026
same,composite z-score,Torsin-1A (Homo sapiens) [8],0.0545
same,composite z-score,Torsin-1A (Homo sapiens) [9],0.125
same,composite z-score,[10],-0.373
same,z-score,[11],1.76 (inactive)
same,composite z-score,[12],0.0299
same,z-score,[13],32.9 (active)
same,z-score,[14],29.4 (active)
same,z-score,[15],3.38 (inactive)
same,z-score,[16],9.45 (active)
same,z-score,[17],0.883
same,z-score,[18],-1.53 (inactive)
same,z-score,[19],0.823 (inactive)
same,z-score,[20],-0.199
C=CCC(OC(C)=O)[C@@H]1[C@@H](N(Cc2cccc3ccccc23)C(=O)Cc2ccc(F)cc2)c2cc(OCCCO)ccc2N1C(=O)Cc1ccc2ccccc2c1 (stereo not given in full),composite z-score,[1],-0.0893
same,z-score,[2],-0.288 (inactive)
same,z-score,[3],-0.688 (inactive)
same,z-score,[4],-0.36 (inactive)
same,z-score,[5],1.17 (inactive)
same,composite z-score,[6],-0.11
same,composite z-score,[7],-0.101
same,composite z-score,Torsin-1A (Homo sapiens) [8],-0.52
same,composite z-score,Torsin-1A (Homo sapiens) [9],0.169
same,composite z-score,[10],0.332
same,z-score,[11],0.576 (inactive)
same,composite z-score,[12],-0.0162
same,z-score,[13],1.71 (inactive)
same,z-score,[14],0.605 (inactive)
same,z-score,[15],-0.0952 (inactive)
same,z-score,[16],0.434 (inactive)
same,z-score,[17],0.163
same,z-score,[18],-0.606 (inactive)
same,z-score,[19],0.626 (inactive)
same,z-score,[20],0.765
CN1C(=O)C2C=CC(C(O)c3ccc(N(C)C)cc3)N(Nc3ccc([N+](=O)[O-])cc3[N+](=O)[O-])C2C1=O (stereo not given),composite z-score,[1],0.0988
same,z-score,[2],0.891 (inactive)
same,z-score,[3],-0.202 (inactive)
same,z-score,[4],1.03 (inactive)
same,z-score,[5],0.0229 (inactive)
same,composite z-score,[6],1.51
same,composite z-score,[7],0.529
same,composite z-score,Torsin-1A (Homo sapiens) [8],0.977
same,composite z-score,Torsin-1A (Homo sapiens) [9],1.56
same,composite z-score,[10],0.262
same,z-score,[11],-0.692 (inactive)
same,composite z-score,[12],0.719
same,z-score,[13],2.33 (inactive)
same,z-score,[14],1.27 (inactive)
same,z-score,[15],-0.169 (inactive)
same,z-score,[16],1.05 (inactive)
same,z-score,[17],-0.444
same,z-score,[18],-0.742 (inactive)
same,z-score,[19],-1.39 (inactive)
same,z-score,[20],-0.0769
